Source: the supplement of paper PMC8728848
Only a selection was taken, and the strongest signals are over-represented in it overall.

Assays:
Assay in all cases: glycan array binding signal (z-score within array); higher = stronger binding
Settings in all cases: glycan notation: IUPAC condensed, linker removed
[1] = molecular target: Fuc(a1-2)Gal(b1-3)GlcNAc(b1-3)[Fuc(a1-2)Gal(b1-3)GlcNAc(b1-6)]GalNAc
Summary of the method: (§1)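 Glycan array data came from 3228 arrays in the Consortium for Functional Glycomics database, and only arrays with an available protein sequence were kept. Glycan names were put into IUPAC-condensed notation, and columns mapping to the same glycan were averaged. The binding signal is a within-array Z-score, averaged across arrays of one protein sequence run at different concentrations or buffers and across linkers. A negative Z-score can be read as non-binding.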

[2] = molecular target: Fuc(a1-2)Gal(b1-4)GlcNAc(b1-3)Gal(b1-4)GlcNAc
Summary of the method: as §1

[3] = molecular target: Fuc(a1-2)[Gal(a1-3)]Gal(b1-4)Glc
Summary of the method: as §1

[4] = molecular target: Fuc(a1-2)[Gal(a1-3)]Gal(b1-4)[Fuc(a1-3)]GlcNAc
Summary of the method: as §1

[5] = molecular target: Fuc(a1-2)[GalNAc(a1-3)]Gal(b1-3)GlcNAc(b1-6)GalNAc
Summary of the method: as §1

[6] = molecular target: Fuc(a1-2)[GalNAc(a1-3)]Gal(b1-4)Glc
Summary of the method: as §1

[7] = molecular target: Gal(a1-3)Gal(b1-4)[Fuc(a1-3)]GlcNAc
Summary of the method: as §1

Gal(a1-4)GlcNAc = molecular target: Gal(a1-4)GlcNAc
Summary of the method: as §1

Gal(a1-6)Glc = molecular target: Gal(a1-6)Glc
Summary of the method: as §1

[8] = molecular target: Gal(b1-3)GlcNAc(a1-6)Gal(b1-4)GlcNAc
Summary of the method: as §1

[9] = molecular target: Gal(b1-3)GlcNAc(b1-3)Gal(b1-3)GlcNAc
Summary of the method: as §1

[10] = molecular target: Gal(b1-3)GlcNAc(b1-3)Gal(b1-4)GlcNAc(b1-3)Gal(b1-4)GlcNAc(b1-2)[Gal(b1-3)GlcNAc(b1-3)Gal(b1-4)GlcNAc(b1-3)Gal(b1-4)GlcNAc(b1-6)]Man(a1-6)[Gal(b1-3)GlcNAc(b1-3)Gal(b1-4)GlcNAc(b1-3)Gal(b1-4)GlcNAc(b1-2)Man(a1-3)]Man(b1-4)GlcNAc(b1-4)[Fuc(a1-6)]GlcNAc
Summary of the method: as §1

Gal(b1-3)GlcNAc6S = molecular target: Gal(b1-3)GlcNAc6S
Summary of the method: as §1

[11] = molecular target: Gal(b1-4)GlcNAc(b1-2)[Gal(b1-4)GlcNAc(b1-6)]Man(a1-6)[Gal(b1-4)GlcNAc(b1-2)Man(a1-3)]Man(b1-4)GlcNAc(b1-4)GlcNAc
Summary of the method: as §1

[12] = molecular target: Gal(b1-4)GlcNAc(b1-3)Gal(b1-4)GlcNAc(b1-3)Gal(b1-4)GlcNAc(b1-2)Man(a1-3)[Gal(b1-4)GlcNAc(b1-3)Gal(b1-4)GlcNAc(b1-3)Gal(b1-4)GlcNAc(b1-2)Man(a1-6)]Man(b1-4)GlcNAc(b1-4)[Fuc(a1-6)]GlcNAc
Summary of the method: as §1

[13] = molecular target: Gal(b1-4)GlcNAc(b1-3)Gal(b1-4)GlcNAc(b1-3)Gal(b1-4)GlcNAc(b1-2)[Gal(b1-4)GlcNAc(b1-3)Gal(b1-4)GlcNAc(b1-3)Gal(b1-4)GlcNAc(b1-6)]Man(a1-6)[Gal(b1-4)GlcNAc(b1-3)Gal(b1-4)GlcNAc(b1-3)Gal(b1-4)GlcNAc(b1-2)Man(a1-3)]Man(b1-4)GlcNAc(b1-4)[Fuc(a1-6)]GlcNAc
Summary of the method: as §1

[14] = molecular target: Gal(b1-4)GlcNAc(b1-3)Gal(b1-4)GlcNAc(b1-3)Gal(b1-4)GlcNAc(b1-3)Gal(b1-4)GlcNAc(b1-2)Man(a1-3)[Gal(b1-4)GlcNAc(b1-3)Gal(b1-4)GlcNAc(b1-3)Gal(b1-4)GlcNAc(b1-3)Gal(b1-4)GlcNAc(b1-2)Man(a1-6)]Man(b1-4)GlcNAc(b1-4)GlcNAc
Summary of the method: as §1

[15] = molecular target: Gal(b1-4)GlcNAc(b1-3)Gal(b1-4)GlcNAc(b1-3)Gal(b1-4)GlcNAc(b1-3)Gal(b1-4)GlcNAc(b1-2)Man(a1-3)[Gal(b1-4)GlcNAc(b1-3)Gal(b1-4)GlcNAc(b1-3)Gal(b1-4)GlcNAc(b1-3)Gal(b1-4)GlcNAc(b1-2)Man(a1-6)]Man(b1-4)GlcNAc(b1-4)[Fuc(a1-6)]GlcNAc
Summary of the method: as §1

[16] = molecular target: Gal(b1-4)GlcNAc(b1-3)Gal(b1-4)GlcNAc(b1-3)Gal(b1-4)GlcNAc(b1-3)Gal(b1-4)GlcNAc(b1-2)[Gal(b1-4)GlcNAc(b1-3)Gal(b1-4)GlcNAc(b1-3)Gal(b1-4)GlcNAc(b1-3)Gal(b1-4)GlcNAc(b1-6)]Man(a1-6)[Gal(b1-4)GlcNAc(b1-3)Gal(b1-4)GlcNAc(b1-3)Gal(b1-4)GlcNAc(b1-3)Gal(b1-4)GlcNAc(b1-2)Man(a1-3)]Man(b1-4)GlcNAc(b1-4)[Fuc(a1-6)]GlcNAc
Summary of the method: as §1

[17] = molecular target: Gal(b1-4)GlcNAc(b1-3)Gal(b1-4)GlcNAc(b1-3)Gal(b1-4)GlcNAc(b1-3)Gal(b1-4)GlcNAc(b1-3)Gal(b1-4)GlcNAc(b1-2)Man(a1-3)[Gal(b1-4)GlcNAc(b1-3)Gal(b1-4)GlcNAc(b1-3)Gal(b1-4)GlcNAc(b1-3)Gal(b1-4)GlcNAc(b1-3)Gal(b1-4)GlcNAc(b1-2)Man(a1-6)]Man(b1-4)GlcNAc(b1-4)GlcNAc
Summary of the method: as §1

[18] = molecular target: Gal(b1-4)GlcNAc(b1-3)Gal(b1-4)GlcNAc(b1-3)Gal(b1-4)GlcNAc(b1-3)Gal(b1-4)GlcNAc(b1-3)Gal(b1-4)GlcNAc(b1-2)Man(a1-3)[Gal(b1-4)GlcNAc(b1-3)Gal(b1-4)GlcNAc(b1-3)Gal(b1-4)GlcNAc(b1-3)Gal(b1-4)GlcNAc(b1-3)Gal(b1-4)GlcNAc(b1-2)Man(a1-6)]Man(b1-4)GlcNAc(b1-4)[Fuc(a1-6)]GlcNAc
Summary of the method: as §1

[19] = molecular target: Gal(b1-4)GlcNAc(b1-3)Gal(b1-4)GlcNAc(b1-3)Gal(b1-4)GlcNAc(b1-3)Gal(b1-4)GlcNAc(b1-3)Gal(b1-4)GlcNAc(b1-2)[Gal(b1-4)GlcNAc(b1-3)Gal(b1-4)GlcNAc(b1-3)Gal(b1-4)GlcNAc(b1-3)Gal(b1-4)GlcNAc(b1-3)Gal(b1-4)GlcNAc(b1-6)]Man(a1-6)[Gal(b1-4)GlcNAc(b1-3)Gal(b1-4)GlcNAc(b1-3)Gal(b1-4)GlcNAc(b1-3)Gal(b1-4)GlcNAc(b1-3)Gal(b1-4)GlcNAc(b1-2)Man(a1-3)]Man(b1-4)GlcNAc(b1-4)[Fuc(a1-6)]GlcNAc
Summary of the method: as §1

[20] = molecular target: Gal(b1-4)GlcNAc(b1-3)Gal(b1-4)GlcNAc(b1-3)Gal(b1-4)GlcNAc(b1-3)Gal(b1-4)GlcNAc(b1-3)Gal(b1-4)GlcNAc(b1-3)Gal(b1-4)GlcNAc(b1-2)Man(a1-3)[Gal(b1-4)GlcNAc(b1-3)Gal(b1-4)GlcNAc(b1-3)Gal(b1-4)GlcNAc(b1-3)Gal(b1-4)GlcNAc(b1-3)Gal(b1-4)GlcNAc(b1-3)Gal(b1-4)GlcNAc(b1-2)Man(a1-6)]Man(b1-4)GlcNAc(b1-4)GlcNAc
Summary of the method: as §1

B1: Gal 3C (Homo sapiens), P17931 (protein)
chain: YGAPAGPLIVPYNLPLPGGVVPRMLITILGTVKPNANRIALDFQRGNDVAFHFNPRFNENNRRVIVCNTKLDNNWGREERQSVFPFESGKPFKIQVLVEPDHFKVAVNDAHLLQYNHRVKKLNEISKLGISGDIDLTSASYTMI
glycan array binding signal (z-score) [1]: -0.212 | glycan array binding signal (z-score) [2]: 1.07 | glycan array binding signal (z-score) [3]: -0.106 | glycan array binding signal (z-score) [4]: -0.196 | glycan array binding signal (z-score) [5]: -0.229 | glycan array binding signal (z-score) [6]: -0.117 | glycan array binding signal (z-score) [7]: -0.259 | glycan array binding signal (z-score) (Gal(a1-4)GlcNAc): -0.295 | glycan array binding signal (z-score) (Gal(a1-6)Glc): -0.222 | glycan array binding signal (z-score) [8]: -0.269 | glycan array binding signal (z-score) [9]: -0.068 | glycan array binding signal (z-score) [10]: 1.95 | glycan array binding signal (z-score) (Gal(b1-3)GlcNAc6S): -0.277 | glycan array binding signal (z-score) [11]: -0.222 | glycan array binding signal (z-score) [12]: 4.24 | glycan array binding signal (z-score) [13]: 4.41 | glycan array binding signal (z-score) [14]: 5.03 | glycan array binding signal (z-score) [15]: 4.24 | glycan array binding signal (z-score) [16]: 4.44 | glycan array binding signal (z-score) [17]: 4.06 | glycan array binding signal (z-score) [18]: 6.46 | glycan array binding signal (z-score) [19]: 6.39 | glycan array binding signal (z-score) [20]: 4.39
